Experimental data: the supplement of paper PMC11732987, “Enantioselective OTUD7B fragment discovery through chemoproteomics screening and high-throughput optimisation” (Communications Chemistry, 2025)

How the values were obtained:
Assay in all cases: log2 ratio of Biotin-Ahx-Ub-VS probe labelling (fragment/DMSO); higher = less target engagement (more negative = stronger competition), active = hit call of the paper (q ≤ 0.05, log2 ratio ≤ -1)
Details in all cases: compound concentration: 200 uM; treatment time: 3 h
USP34 = USP34 (UniProt Q70CQ2)
Procedure, shortened: (§1)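 Fragment (200 µM) or vehicle was incubated for 3 h with triplicate HEK293T lysate samples of 495 µg, which were then treated with Biotin-Ahx-Ub-VS at 0.5 µM final for 1 h. Labelled DUBs were enriched on NeutrAvidin, digested with LysC and trypsin, and analysed by diaPASEF LC-MS/MS. Values are average log2 fragment/vehicle ratios from an unpaired t-test on global-median-normalised Spectronaut label-free quantities, using proteins with ≥2 unique peptides.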

USP36 = target: T1, USP36 (UniProt Q9P275)
T1 sequence (whole entry): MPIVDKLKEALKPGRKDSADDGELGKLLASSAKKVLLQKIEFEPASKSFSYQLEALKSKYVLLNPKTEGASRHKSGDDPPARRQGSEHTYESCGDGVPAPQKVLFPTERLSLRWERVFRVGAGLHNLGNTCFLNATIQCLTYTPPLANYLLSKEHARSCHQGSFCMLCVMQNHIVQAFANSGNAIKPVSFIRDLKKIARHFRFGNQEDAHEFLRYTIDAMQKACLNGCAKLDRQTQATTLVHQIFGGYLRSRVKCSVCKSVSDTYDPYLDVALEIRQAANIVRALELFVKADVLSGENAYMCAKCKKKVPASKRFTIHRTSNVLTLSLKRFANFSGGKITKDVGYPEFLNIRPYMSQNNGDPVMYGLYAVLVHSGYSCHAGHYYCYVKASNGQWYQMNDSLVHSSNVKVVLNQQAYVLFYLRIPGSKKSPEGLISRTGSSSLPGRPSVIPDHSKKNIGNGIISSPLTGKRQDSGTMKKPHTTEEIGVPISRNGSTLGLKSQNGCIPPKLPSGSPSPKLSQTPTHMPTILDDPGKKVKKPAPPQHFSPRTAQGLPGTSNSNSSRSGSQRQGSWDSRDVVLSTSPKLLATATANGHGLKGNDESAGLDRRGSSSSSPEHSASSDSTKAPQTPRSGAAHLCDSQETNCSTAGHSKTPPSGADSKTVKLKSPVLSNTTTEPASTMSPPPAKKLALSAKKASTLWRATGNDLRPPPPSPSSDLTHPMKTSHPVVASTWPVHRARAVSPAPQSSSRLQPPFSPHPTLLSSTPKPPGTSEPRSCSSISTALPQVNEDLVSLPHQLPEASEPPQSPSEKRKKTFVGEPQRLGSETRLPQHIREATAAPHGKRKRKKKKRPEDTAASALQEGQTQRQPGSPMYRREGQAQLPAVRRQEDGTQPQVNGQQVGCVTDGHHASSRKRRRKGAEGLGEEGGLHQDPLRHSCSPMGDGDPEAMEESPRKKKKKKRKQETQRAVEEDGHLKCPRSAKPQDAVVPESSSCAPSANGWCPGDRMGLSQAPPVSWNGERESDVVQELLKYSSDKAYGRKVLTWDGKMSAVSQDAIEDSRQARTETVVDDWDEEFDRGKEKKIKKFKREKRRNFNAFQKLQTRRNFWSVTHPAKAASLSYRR
Procedure, shortened: as §1

USP38 = target: T2, USP38 (UniProt Q8NB14)
T2 sequence (whole entry): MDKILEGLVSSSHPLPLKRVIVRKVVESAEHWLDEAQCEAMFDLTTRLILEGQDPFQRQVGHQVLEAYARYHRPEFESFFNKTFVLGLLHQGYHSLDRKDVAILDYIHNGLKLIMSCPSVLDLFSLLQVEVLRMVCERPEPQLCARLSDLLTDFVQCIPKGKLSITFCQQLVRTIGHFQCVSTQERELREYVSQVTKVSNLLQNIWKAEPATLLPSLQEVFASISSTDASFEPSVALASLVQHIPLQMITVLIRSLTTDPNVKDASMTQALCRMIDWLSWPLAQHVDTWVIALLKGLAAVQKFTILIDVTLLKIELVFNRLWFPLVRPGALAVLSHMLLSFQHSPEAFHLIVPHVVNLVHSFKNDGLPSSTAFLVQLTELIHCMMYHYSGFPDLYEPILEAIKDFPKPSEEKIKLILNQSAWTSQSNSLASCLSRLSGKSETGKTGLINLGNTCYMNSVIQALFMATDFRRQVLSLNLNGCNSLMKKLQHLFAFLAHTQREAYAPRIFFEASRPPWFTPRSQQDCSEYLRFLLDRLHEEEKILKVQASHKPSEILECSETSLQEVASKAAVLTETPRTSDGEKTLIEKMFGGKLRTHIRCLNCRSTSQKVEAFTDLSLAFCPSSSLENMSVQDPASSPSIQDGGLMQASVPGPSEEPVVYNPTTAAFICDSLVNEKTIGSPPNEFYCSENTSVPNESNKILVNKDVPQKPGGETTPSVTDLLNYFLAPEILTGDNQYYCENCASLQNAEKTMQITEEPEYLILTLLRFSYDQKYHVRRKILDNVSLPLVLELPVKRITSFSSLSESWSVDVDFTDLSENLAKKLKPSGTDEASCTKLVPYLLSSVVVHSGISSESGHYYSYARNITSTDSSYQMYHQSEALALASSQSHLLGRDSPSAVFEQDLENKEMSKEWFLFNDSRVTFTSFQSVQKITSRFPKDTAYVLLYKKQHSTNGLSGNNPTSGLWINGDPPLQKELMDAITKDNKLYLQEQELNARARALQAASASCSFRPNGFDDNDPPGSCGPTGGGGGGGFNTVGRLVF
Procedure, shortened: as §1

USP39 = target: T3, USP39 (UniProt Q53GS9)
T3 sequence (whole entry): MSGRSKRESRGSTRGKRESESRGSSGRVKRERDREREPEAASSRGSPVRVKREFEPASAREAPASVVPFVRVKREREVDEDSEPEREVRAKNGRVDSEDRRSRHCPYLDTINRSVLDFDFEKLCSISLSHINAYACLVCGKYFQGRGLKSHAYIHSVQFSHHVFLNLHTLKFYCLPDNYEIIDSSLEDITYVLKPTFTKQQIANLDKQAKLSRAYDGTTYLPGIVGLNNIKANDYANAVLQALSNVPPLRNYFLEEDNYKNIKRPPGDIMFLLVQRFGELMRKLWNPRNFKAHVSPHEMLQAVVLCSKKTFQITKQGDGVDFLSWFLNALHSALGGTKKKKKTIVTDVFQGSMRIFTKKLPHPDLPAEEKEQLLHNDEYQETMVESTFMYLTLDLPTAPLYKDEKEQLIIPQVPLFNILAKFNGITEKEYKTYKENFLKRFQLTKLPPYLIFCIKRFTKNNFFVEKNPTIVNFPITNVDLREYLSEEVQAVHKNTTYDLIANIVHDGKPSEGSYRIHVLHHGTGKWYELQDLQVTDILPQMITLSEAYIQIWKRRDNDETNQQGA
Procedure, shortened: as §1

USP4 = target: T4, USP4 (UniProt Q13107)
T4 sequence (whole entry): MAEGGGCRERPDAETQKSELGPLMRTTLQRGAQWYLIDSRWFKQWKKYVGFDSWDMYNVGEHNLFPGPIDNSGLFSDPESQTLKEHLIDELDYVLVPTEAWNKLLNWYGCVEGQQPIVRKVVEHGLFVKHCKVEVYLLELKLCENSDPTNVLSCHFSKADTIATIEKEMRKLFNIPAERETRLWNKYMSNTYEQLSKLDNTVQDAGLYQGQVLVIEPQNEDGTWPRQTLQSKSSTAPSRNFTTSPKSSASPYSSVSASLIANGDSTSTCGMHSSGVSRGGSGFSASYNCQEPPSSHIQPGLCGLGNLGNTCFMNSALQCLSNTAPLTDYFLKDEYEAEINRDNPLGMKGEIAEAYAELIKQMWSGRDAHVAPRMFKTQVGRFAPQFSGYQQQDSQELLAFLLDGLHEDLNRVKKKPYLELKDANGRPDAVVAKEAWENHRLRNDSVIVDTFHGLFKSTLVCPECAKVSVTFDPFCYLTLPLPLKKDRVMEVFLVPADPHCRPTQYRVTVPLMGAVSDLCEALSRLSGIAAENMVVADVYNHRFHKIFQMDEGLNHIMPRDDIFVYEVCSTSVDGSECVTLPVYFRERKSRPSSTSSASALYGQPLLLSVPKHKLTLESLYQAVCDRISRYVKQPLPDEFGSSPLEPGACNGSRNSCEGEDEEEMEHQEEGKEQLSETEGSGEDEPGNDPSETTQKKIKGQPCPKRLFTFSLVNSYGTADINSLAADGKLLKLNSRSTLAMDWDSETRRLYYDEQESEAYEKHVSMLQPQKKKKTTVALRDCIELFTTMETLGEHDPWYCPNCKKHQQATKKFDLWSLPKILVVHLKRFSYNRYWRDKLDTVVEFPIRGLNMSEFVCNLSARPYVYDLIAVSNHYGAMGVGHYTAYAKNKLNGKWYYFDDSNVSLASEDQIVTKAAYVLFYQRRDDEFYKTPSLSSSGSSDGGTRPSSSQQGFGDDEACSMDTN
Procedure, shortened: as §1

Measured: log2 ratio of Biotin-Ahx-Ub-VS probe labelling

Sequence of USP34 (Q70CQ2 whole entry, the tested form may be a part): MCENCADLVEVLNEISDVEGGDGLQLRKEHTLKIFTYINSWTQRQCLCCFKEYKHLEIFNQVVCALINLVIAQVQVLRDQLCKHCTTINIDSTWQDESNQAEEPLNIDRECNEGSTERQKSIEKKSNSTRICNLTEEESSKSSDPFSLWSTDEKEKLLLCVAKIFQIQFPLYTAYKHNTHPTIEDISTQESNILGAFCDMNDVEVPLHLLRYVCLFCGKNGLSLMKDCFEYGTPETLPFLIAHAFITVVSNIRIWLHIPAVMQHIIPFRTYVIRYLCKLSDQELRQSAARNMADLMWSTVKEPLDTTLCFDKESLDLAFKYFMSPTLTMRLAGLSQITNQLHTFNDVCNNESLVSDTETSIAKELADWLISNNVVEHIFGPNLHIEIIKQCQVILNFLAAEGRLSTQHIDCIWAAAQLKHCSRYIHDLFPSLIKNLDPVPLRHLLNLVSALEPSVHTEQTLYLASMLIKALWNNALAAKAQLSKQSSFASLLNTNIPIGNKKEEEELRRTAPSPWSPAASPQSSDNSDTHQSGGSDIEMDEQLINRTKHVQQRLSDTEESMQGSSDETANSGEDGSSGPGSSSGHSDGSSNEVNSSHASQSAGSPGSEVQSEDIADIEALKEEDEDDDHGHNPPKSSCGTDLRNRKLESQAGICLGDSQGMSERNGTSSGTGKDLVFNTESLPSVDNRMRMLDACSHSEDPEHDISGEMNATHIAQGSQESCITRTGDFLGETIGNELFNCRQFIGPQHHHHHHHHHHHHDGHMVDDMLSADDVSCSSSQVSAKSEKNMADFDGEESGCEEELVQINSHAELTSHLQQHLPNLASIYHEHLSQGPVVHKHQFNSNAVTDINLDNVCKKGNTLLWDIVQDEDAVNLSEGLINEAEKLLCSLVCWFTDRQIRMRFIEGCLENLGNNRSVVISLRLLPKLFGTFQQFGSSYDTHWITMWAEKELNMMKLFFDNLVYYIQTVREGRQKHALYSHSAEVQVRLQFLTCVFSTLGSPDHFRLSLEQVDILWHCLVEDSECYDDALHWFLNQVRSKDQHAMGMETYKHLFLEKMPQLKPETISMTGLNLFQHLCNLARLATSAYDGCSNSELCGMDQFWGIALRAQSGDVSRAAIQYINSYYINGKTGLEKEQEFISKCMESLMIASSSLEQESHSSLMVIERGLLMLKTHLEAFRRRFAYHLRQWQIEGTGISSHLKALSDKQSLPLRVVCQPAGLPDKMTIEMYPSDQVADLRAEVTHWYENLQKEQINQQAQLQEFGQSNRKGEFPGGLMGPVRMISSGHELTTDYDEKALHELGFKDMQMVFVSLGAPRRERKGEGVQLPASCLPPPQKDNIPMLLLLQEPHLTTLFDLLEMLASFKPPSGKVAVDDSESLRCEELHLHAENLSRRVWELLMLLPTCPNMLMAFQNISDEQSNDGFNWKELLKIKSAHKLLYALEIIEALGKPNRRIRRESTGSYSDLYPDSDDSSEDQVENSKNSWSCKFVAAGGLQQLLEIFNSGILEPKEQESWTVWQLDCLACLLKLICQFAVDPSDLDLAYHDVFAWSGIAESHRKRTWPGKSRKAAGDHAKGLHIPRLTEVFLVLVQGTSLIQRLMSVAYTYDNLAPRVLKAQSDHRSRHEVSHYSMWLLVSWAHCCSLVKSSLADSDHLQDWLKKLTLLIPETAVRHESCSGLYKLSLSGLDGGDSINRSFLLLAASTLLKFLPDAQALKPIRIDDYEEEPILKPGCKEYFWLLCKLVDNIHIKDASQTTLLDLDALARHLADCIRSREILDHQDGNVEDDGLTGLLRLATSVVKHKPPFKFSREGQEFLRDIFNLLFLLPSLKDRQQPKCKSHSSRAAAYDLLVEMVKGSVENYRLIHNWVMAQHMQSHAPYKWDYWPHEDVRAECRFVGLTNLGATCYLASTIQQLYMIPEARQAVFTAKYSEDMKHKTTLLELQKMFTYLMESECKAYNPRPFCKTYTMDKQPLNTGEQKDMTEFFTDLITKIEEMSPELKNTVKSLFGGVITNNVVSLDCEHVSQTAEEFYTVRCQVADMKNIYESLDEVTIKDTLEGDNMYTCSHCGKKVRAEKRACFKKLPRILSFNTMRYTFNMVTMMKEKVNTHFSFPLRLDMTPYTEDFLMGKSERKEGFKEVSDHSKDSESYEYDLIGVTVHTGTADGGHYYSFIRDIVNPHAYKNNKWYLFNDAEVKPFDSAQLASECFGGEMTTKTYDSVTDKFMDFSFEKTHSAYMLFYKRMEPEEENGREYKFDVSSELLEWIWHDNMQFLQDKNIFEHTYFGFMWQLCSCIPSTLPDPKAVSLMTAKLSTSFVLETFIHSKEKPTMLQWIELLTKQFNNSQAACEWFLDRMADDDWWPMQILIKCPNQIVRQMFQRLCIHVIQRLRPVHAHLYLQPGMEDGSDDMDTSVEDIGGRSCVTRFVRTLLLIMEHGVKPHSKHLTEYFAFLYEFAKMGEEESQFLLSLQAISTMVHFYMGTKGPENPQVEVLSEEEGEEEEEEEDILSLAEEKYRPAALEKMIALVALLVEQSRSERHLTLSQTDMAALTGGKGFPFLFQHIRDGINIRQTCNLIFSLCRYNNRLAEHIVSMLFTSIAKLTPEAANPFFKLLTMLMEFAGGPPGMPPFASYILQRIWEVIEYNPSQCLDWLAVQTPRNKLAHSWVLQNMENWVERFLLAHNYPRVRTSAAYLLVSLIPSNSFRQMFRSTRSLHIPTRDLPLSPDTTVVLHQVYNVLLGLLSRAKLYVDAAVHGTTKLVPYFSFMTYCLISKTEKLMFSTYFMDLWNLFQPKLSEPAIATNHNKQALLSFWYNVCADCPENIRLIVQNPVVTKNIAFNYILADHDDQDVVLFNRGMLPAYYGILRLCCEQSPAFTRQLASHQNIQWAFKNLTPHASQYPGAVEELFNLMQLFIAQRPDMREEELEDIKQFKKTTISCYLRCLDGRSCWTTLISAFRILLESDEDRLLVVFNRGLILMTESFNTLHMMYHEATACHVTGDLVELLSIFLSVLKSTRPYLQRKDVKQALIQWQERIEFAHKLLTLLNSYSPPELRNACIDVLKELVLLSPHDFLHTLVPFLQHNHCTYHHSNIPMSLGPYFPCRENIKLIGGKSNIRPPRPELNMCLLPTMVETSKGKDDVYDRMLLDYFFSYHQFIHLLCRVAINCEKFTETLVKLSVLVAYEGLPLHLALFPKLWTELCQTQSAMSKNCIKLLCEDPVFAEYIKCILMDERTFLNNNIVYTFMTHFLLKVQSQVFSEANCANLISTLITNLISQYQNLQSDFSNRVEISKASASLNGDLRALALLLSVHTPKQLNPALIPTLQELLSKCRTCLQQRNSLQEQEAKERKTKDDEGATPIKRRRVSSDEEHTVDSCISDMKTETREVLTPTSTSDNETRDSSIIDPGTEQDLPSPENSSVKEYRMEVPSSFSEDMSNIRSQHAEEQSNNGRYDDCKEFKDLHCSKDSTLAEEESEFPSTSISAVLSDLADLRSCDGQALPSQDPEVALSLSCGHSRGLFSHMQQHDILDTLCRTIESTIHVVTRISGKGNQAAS

O=C(CCl)Nc1ccccc1C(F)(F)F
inactive: USP34 -0.296 | USP36 0.187 | USP38 -0.0183 | USP39 0.198 | USP4 -0.1
